Screen size: about 190,000 compounds; about 4,100 (2.2%) were called active.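 How the source made its calls: active means thallium flux slope and its plate-corrected score both differing from the plate sample mean at a set confidence after two filtering rounds, in either direction; inactive means the rest.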 The entries come from a sample that favours actives as a whole.
target: Solute carrier family 12 member 5 (Homo sapiens) (UniProt Q9H2X9); assay: KCC2 cotransporter modulators, thallium flux, primary screen, cell-based, HEK293 KCC2, FluoZin-2 fluorescence, MLSMR (AID 1456); settings: KCC2 cells, thallium flux FluoZin-2 fluorescence; at 10 µM;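 further: slope of fluorescence scaled to starting intensity during 10 to 20 s after thallium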
Sequence (Q9H2X9 whole entry, looked up): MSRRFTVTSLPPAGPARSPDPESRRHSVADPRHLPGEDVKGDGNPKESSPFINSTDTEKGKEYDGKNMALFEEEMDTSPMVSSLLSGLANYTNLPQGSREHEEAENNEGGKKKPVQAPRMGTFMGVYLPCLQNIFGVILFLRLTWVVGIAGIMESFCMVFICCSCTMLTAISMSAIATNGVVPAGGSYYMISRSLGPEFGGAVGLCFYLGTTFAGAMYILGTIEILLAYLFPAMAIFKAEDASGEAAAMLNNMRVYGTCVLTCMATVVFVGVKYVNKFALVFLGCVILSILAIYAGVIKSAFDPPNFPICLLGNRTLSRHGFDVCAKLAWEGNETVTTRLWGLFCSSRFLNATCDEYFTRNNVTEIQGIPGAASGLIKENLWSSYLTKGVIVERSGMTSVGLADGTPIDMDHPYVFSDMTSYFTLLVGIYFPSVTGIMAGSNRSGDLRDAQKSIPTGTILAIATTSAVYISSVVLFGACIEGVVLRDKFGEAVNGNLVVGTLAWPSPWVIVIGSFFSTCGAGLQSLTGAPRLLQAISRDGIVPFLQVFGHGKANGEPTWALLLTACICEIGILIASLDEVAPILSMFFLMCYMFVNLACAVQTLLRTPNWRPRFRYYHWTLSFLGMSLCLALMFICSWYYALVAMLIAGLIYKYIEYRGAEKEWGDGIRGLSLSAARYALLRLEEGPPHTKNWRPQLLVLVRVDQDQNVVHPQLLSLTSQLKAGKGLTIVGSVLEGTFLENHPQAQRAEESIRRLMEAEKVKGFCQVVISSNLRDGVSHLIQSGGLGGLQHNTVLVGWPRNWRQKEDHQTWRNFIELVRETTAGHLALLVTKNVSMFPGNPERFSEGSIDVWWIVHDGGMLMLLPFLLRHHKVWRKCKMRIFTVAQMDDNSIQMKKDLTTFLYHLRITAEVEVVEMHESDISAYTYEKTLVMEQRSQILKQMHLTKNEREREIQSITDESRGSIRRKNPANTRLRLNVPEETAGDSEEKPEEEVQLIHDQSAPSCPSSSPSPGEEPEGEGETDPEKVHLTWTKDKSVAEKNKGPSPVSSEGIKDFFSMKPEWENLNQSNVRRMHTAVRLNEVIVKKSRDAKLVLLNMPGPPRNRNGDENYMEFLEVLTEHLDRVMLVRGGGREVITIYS

Compound | B-score of Tl+ flux slope (higher = more flux/activation; lower = inhibition)
O=C(CC1C(=O)NCCN1Cc1ccc(-c2ccccc2)cc1)NCC1CCOCC1 (stereo not drawn) | 0.966 (inactive)
OCCCNc1nccc(-c2cc(Nc3cccc(Cl)c3)ncn2)n1 | -0.723 (inactive)
Cc1c(C(=O)NC(=S)NCc2cccnc2)oc2ccccc12 | 13.6 (active)
Cc1nnc(Nc2ccccc2F)s1 | -0.881 (inactive)
C/C=C/C(=O)Nc1ccc(N2CCN(c3ccc(C(F)(F)F)cn3)CC2)nc1 | -0.115 (inactive)
O=C(Nc1nnc(-c2ccccc2)o1)c1cc(-c2cccs2)nc2ccccc12 | 99.4 (active)
O=C(CSc1nnc2n1CCCN2)c1ccccc1 | -0.0921 (inactive)
O=C(Nc1ccccc1)c1cc2ccccc2[nH]1 | -1.8 (inactive)
COc1ccccc1CNC(=O)Cn1c(=O)oc2cc(Cl)ccc21 | 0.172 (inactive)
CC(C)C1Nc2c(C(=O)O)cccc2C(Nc2ccccc2C(=O)O)C1(C)C (stereo not drawn) | -7.13 (active)
O=C(NCCCN1CCOCC1)c1ccc(N2CCCC2)c([N+](=O)[O-])c1 | -0.0166 (inactive)
Cc1nnc(SC(C(=O)Nc2cc(Cl)cc(Cl)c2)c2ccccc2)[nH]c1=O (stereo not drawn) | -4.12 (active)
CCn1c(SCC(=O)Nc2sc(C)c(C)c2C#N)nnc1C1CC1 | 0.253 (inactive)
NCC(=O)c1cccc2ccc[n+]([O-])c12 | 1.34 (inactive)
O=C(O)CCSc1nnc(-c2ccccc2)n1-c1ccccc1 | 0.407 (inactive)
CN(C)c1ccc(/C=C/C(=O)c2ccc(O)cc2)cc1[N+](=O)[O-] | -1.51 (inactive)
Cc1ccc(Cl)cc1-c1ccc(/C=N/n2cnnc2)o1 | 0.473 (inactive)
O=S(=O)(c1cccc(-c2nnc3n2CCCCC3)c1)N1CCOCC1 | -1.09 (inactive)
Cc1onc(-c2ccccc2)c1C(=O)N1CCOCC1 | 0.00257 (inactive)
Cc1cccc(NC(=O)/C(=C\c2ccco2)NC(=O)c2ccccc2)c1 | 0.0694 (inactive)
O=C(Nc1cccnc1)c1cc([N+](=O)[O-])ccc1Cl | -0.0312 (inactive)
Cn1c(CCCOc2ccc(Cl)cc2Cl)n[nH]c1=S | -7.28 (active)
CC(=O)c1sc(NC(=O)c2ccc(C)cc2)nc1C | 0.0252 (inactive)
CCOc1ccc(-c2n[nH]c(=S)n2/N=C/c2cc3c(cc2[N+](=O)[O-])OCO3)cc1 | 0.939 (inactive)
CNC1(c2nnnn2-c2c(C)cccc2C)CCOC(C)(C)C1 (stereo not drawn) | -0.333 (inactive)
Cc1cccc(C)c1NC(=O)CSc1nnc(-c2ccccc2)n1Cc1ccc2c(c1)OCO2 | -0.0425 (inactive)
CCO[C@H]1OC(C(=O)NCc2ccccc2)=C[C@@H](c2coc3ccccc3c2=O)[C@@H]1CCCO | -2.75 (active)
CCOC(=O)C1=C(C)NC(=O)N(C(C)=O)C1c1ccc(Cl)cc1 (stereo not drawn) | -1.98 (inactive)

Reference: PubChem BioAssay AID1456 (Vanderbilt High Throughput Screening Facility, 2008)
